From PubChem BioAssay (Tox21)
Calls of active or inactive are those of the source. The call rests on the fitted dose curve; in most records, active means well fitted activation curve with a large enough effect in the repeat runs; inconclusive means weak or mixed curves; inactive means flat fitted curve, though single readings scatter.

molecular target: KiSS-1 receptor (Homo sapiens) (UniProt Q969F8); assay: Human kisspeptin (KISS1R) small molecule agonists, calcium flux assay in KISS1R-HEK293 cells (AID 1920064); conditions: KISS1R-HEK293, calcium flux fluorescence, agonist; series mostly up to 76.8 µM; activation: at the top concentration
From the text: National Center for Advancing Translational Sciences [NCATS]
Division of Preclinical Innovation [DPI]
U.S. Environmental Protection Agency [EPA]
National Institutes of Environmental Health Sciences [NIEHS]
National Toxicology Program [NTP]
U.S. Food and Drug Administration [FDA]
Kisspeptin and its receptor KISS1R play key roles in mammalian reproduction due to their involvement in the onset of puberty and control of the hypothalamic-pituitary-gonadal axis such as regulates GnRH release from the hypothalamus. The kisspeptin/KISS1R system also plays a direct role in peripheral organs (including the ovary, testis, uterus, and placenta) and is implicated in reproductive diseases such as miscarriage and polycystic ovary syndrome (PCOS). Abnormal KISS1R activity is associated with abnormal puberty, infertility, endometriosis, and hormone-dependent tumors. The KISS1 receptor (KISS1R, also called GPR54), a G-protein-coupled receptor (GPCR), acts (through phospholipase C) to increase intracellular inositol trisphosphate and then release intracellular calcium stores. Cell-based KISS1R-HEK293 assay is using HEK293 cells that have been genetically engineered to express the human KISS1R, which activity can be measured by calcium signaling. A compound/drug can activate (agonist) KISS1R that can be monitored by levels of intracellular calcium.
KISS1R-HEK293 cells developed by Codex Corp contain human KISS1R gene, which was stably integrated into HEK 293 cells. The compound activation can be detected by fluorescence intensity via calcium flux assay. This cell line has been used to screen the Tox21 10K compound library to identify agonists of KISS1R.
KISS1R-Hek293 cells were dispensed at 1500 cells/4uL/well in 1536-well black wall/clear bottom plates using a multidrop dispenser. After the assay plates were incubated at a 37 C/5% CO2 incubator for 18 hours, 4 microL of Calcium Dye Solution was added to each well. The plates were incubated at 37 C for 1 hour. And then 23 nL of compounds dissolved in DMSO, positive controls, or DMSO only was transferred to the assay plate by a pin tool station. The fluorescence intensity in the plates was measured using FDSS 7000EX kinetic plate reader with a filter set of Ex/Em=480/540 for 3 min at 1 sec intervals. Each test compound was measured at 15 concentrations and in triplicates.
On the % scale 0 is the no-effect control and ±100 the full control effect.

Sequence of KiSS-1 receptor (Homo sapiens) (Q969F8 whole entry, looked up): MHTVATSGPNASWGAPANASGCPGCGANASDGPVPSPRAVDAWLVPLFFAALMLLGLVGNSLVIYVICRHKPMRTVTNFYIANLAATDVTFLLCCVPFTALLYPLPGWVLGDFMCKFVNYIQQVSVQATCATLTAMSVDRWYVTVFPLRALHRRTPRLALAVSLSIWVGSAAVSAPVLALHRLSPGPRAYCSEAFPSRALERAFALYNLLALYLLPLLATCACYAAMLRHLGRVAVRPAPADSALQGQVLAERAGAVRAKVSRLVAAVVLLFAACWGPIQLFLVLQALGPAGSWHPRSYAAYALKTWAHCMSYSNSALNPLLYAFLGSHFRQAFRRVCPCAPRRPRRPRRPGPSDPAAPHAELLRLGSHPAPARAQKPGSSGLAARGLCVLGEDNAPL

Question: Which “activation” value does the source give for `NNCc1ccccc1` here?
Answer: Its value is 1.21% (inactive).

Question: `COC(=O)c1ccccc1S(=O)(=O)NC(=O)Nc1nc(C)nc(OC)n1` was tested. Which “activation” value did it give?
Answer: Its value is 4.58% (inactive).

Question: With `Clc1c(Cl)c(Cl)c(Cl)c(Cl)c1Cl` as the compound, how does the activation read?
Answer: The activation was 2.59% [at 6.97 µM] (inactive).

Question: With `ClC=C(Cl)Cl` as the compound, how does the “activation” value read?
Answer: The value was 0.245% (inactive).

Question: Which “activation” value does the source give for `COc1ccc(/C(=C/C(=O)N2CCOCC2)c2ccc(Cl)cc2)cc1OC` here?
Answer: Its value is 2.03% (inactive).

Question: For `CCC(C(N)=O)N1CCCC1=O` (stereo not given), which “activation” value is on record?
Answer: Its value is 0.0945% [at 35.3 µM] (inactive).

Question: With `Cc1ccc2c(c1)C1CN(C)CCC1N2` (stereo not given) as the compound, how does the activation read?
Answer: Its activation is -0.319% [at 15.8 µM] (inactive).

Question: For `O=C1Nc2ccc(Cl)cc2C(c2ccccc2)=NC1O` (stereo not given), which Potency is on record?
Answer: The Potency was “inactive”.

Question: Which “activation” value does the source give for `Cl/C=C\Cl` here?
Answer: Its value is 7.37% (inactive).

Question: Which “activation” value does the source give for `O=C(Nc1ccccc1-c1ccc(Cl)cc1)c1cccnc1Cl` here?
Answer: The value was 8.92% (inactive).

Question: With `CCOP(=S)(OCC)OC(Cl)C(Cl)(Cl)Cl` (stereo not given) as the compound, how does the “activation” value read?
Answer: The value was -2.04% (inactive).

Question: With `CC(C)O.CC(C)O.OCCN(CCO)CCO.OCCN(CCO)CCO.[Ti]` as the compound, how does the “activation” value read?
Answer: Its value is 0.0572% (inactive).

Question: With `O=S(=O)(Cl)c1ccccc1` as the compound, how does the “activation” value read?
Answer: The value was -0.58% (inactive).

Question: How did the “activation” value turn out when `COCc1cnc(C2=NC(C)(C(C)C)C(=O)N2)c(C(=O)O)c1` (stereo not given) was run?
Answer: Its value is 0.0199% (inactive).

Question: With `COC(=O)c1ccccc1S(=O)(=O)NC(=O)N(C)c1nc(C)nc(OC)n1` as the compound, how does the “activation” value read?
Answer: Its value is 0.902% (inactive).

Question: How did the “activation” value turn out when `O=C1NCN(c2ccccc2)C12CCN(CC1COc3ccccc3O1)CC2` (stereo not given) was run?
Answer: Its value is 3.55% [at 35.3 µM] (inactive).

Question: `CC(=O)[O-].CC(=O)[O-].CC(=O)[O-].[Sb+3]` was tested. Which activation did it give?
Answer: Its activation is 14% [at 2.72 µM] (inactive).

Question: With `Cc1cc(OC(=O)N(C)C)nn1C(=O)N(C)C` as the compound, how does the “activation” value read?
Answer: The value was -0.63% (inactive).

Question: With `CSc1nc(N=[N+]=[N-])nc(NC(C)C)n1` as the compound, how does the “activation” value read?
Answer: Its value is -1.76% (inactive).

Question: Which “activation” value does the source give for `C[C@@H]1CC[C@H]2[C@@H](C)C(=O)O[C@@H]3O[C@@]4(C)CC[C@@H]1[C@]32OO4` here?
Answer: Its value is -1.93% [at 35.3 µM] (inactive).

Question: How did the “activation” value turn out when `O=C(C(Cl)(Cl)Cl)C(Cl)(Cl)Cl` was run?
Answer: The value was -0.0321% (inactive).

Question: With `Clc1cc(C(Cl)(Cl)Cl)cnc1Cl` as the compound, how does the “activation” value read?
Answer: The value was -0.182% (inactive).

Question: How did the “activation” value turn out when `COc1ncc(F)c2nc(S(=O)(=O)Nc3c(F)cccc3F)nn12` was run?
Answer: Its value is 1.91% [at 35.3 µM] (inactive).

Question: `CN/C(=N\[N+](=O)[O-])NCC1CCOC1` (stereo not given) was tested. Which “activation” value did it give?
Answer: Its value is 0.238% (inactive).

Question: Which “activation” value does the source give for `C=CC(=O)OCCN(C)C` here?
Answer: Its value is -4.48% (inactive).

Question: Which “activation” value does the source give for `Cc1ccc(S(=O)(=O)N[C@@H](CCCCN)C(=O)CCl)cc1` here?
Answer: Its value is 0.235% [at 35.3 µM] (inactive).

Question: For `CCC1(CC)C(=O)N=C(O)NC1=O`, which “activation” value is on record?
Answer: The value was 3.31% (inactive).

Question: Which “activation” value does the source give for `CCC(=O)c1ccc(Cl)cc1` here?
Answer: Its value is 1.2% (inactive).

Question: How did the “activation” value turn out when `Oc1cc(Cl)cc(Cl)c1` was run?
Answer: The value was 3.06% (inactive).

Question: With `FC(F)(F)c1cccc(C2=CCN(CCc3ccc4ccccc4c3)CC2)c1` as the compound, how does the “activation” value read?
Answer: The value was 1.65% [at 35.3 µM] (inactive).

Question: `[Cl][Sn]([c]1ccccc1)([c]1ccccc1)[c]1ccccc1` was tested. Which activation did it give?
Answer: Its activation is 2.74% [at 15.8 µM] (inactive).

Question: How did the “activation” value turn out when `CC(=O)C(Cl)(Cl)Cl` was run?
Answer: Its value is 8.62% (inactive).

Question: With `CC(C)(c1ccc(O)c(-c2ccccc2)c1)c1ccc(O)c(-c2ccccc2)c1` as the compound, how does the “activation” value read?
Answer: Its value is 1.87% (inactive).

Question: `O=[N+]([O-])c1ccc(Oc2ccc(C(F)(F)F)cc2[N+](=O)[O-])cc1` was tested. Which “activation” value did it give?
Answer: Its value is 1.23% (inactive).

Question: `O=C1C(Cl)C(CCl)CN1c1cccc(C(F)(F)F)c1` (stereo not given) was tested. Which “activation” value did it give?
Answer: The value was 1.9% (inactive).

Question: For `CCOP(=O)(NC(C)C)Oc1ccc(SC)c(C)c1` (stereo not given), which “activation” value is on record?
Answer: Its value is 1.37% (inactive).

Question: With `O=C(O)c1cc[c]([Hg][Cl])cc1` as the compound, how does the “activation” value read?
Answer: The value was -10.1% (inactive).

Question: How did the “activation” value turn out when `CCC(C)(NC(=O)c1cc(Cl)c(C)c(Cl)c1)C(=O)CCl` (stereo not given) was run?
Answer: The value was 9.77% (inactive).

Question: For `CCOP(=S)(S)OCC`, which “activation” value is on record?
Answer: The value was 3.66% (inactive).

Question: How did the “activation” value turn out when `CC1=NNC(=O)N(/N=C/c2cccnc2)C1` was run?
Answer: The value was -1.72% (inactive).
